Results on seven compounds are retold here after PubChem BioAssay (Tox21).

Values without a mark were called inactive. Records with an inconclusive call do not appear. Activity calls are given as the source filed them. Unless noted, the call rests on the fitted dose curve; in most records, active means well fitted curve in the direction sought with a large enough effect in the repeat runs; inconclusive means weak or mixed curves; inactive means no such curve, though single readings can be large; an effect the other way counts as inactive or inconclusive.

A short description of experiment [1]: qHTS assay for small molecule agonists of the p53 signaling pathway (AID 651631; calls by dose curve; further: nearly all actives have a fitted effect of over 15% in size; further: potency means the concentration at half of the fitted maximal effect). Summed up: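 We treat p53RE-bla HCT-116 cells with compounds for 16 h at 37 °C, add LiveBLAzer B/G FRET substrate for 2 h at room temperature, and measure fluorescence intensity.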
A short description of experiment [2]: qHTS assay for small molecules that induce genotoxicity in human embryonic kidney cells expressing luciferase-tagged ATAD5 (AID 651632). Further: nearly all actives have a fitted effect of over 15% in size. Summed up:
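HEK293T cells carrying luciferase-tagged ATAD5 were given compound or DMSO vehicle and incubated 16 hr at 37C, 5% CO2. Luciferase activity was read after 30 min at room temperature with Amplite; a rise signals genotoxic stress.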

The nature of experiment [3]: qHTS assay for small molecule agonists of the p53 signaling pathway - cell viability (AID 651633; calls by dose curve;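 further: p53RE-bla HCT reporter cells with a stable beta-lactamase p53 reporter; series mostly up to about 83 µM; nearly all actives have a fitted effect of over 30% in size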). Put shortly: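 Viability counter-read: CellTiter-Glo luminescence (30 min, room temperature) in the same p53RE-bla plates. These plates had been exposed to compounds for 16 h at 37 C.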
Experiment [4] in a line: qHTS assay for small molecules that induce genotoxicity in human embryonic kidney cells expressing luciferase-tagged ATAD5 - cell viability (AID 651634; calls by dose curve; further: nearly all actives have a fitted effect of over 25% in size). Put shortly: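 HEK293T cells carrying luciferase-tagged ATAD5, 2,000 cells/well, exposed to compound for 15.5 hr at 37C. Viability read as live-cell protease activity by CellTiter-Fluor fluorescence after 30 min at 37C.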

A short description of experiment [5]: qHTS assay for small molecule disruptors of the mitochondrial membrane potential - cell viability (AID 720634; calls by dose curve;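 further: human HepG2 liver cancer cells; series mostly up to about 83 µM; nearly all actives have a fitted effect of over 20% in size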). Put shortly: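 HepG2 cells, 2,000 per well, attached overnight, then treated 1 hr at 37 C, 5% CO2. Viability read as ATP by CellTiter-Glo luminescence after 30 min at room temperature. Read in the same wells as the m-MPI membrane-potential dye assay.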

Experiment [6] in a line: qHTS assay for small molecule disruptors of the mitochondrial membrane potential (AID 720635). Further: potency means the concentration at half of the fitted maximal effect. Put shortly:
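Mitochondrial membrane potential tracked with Mito-MPS dye, red aggregates (ex 540/em 590 nm) against green monomers (ex 490/em 535 nm). Compound treatment 1 hr at 37C, dye 30 min in HepG2.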

Experiment [7] is described as follows: qHTS assay to test for compound auto fluorescence at 590 nm (red) in HepG2 cells (AID 720674). Summed up:
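1 hr compound incubation on HepG2 cells, 37 C, 5% CO2; plate read ex 540 nm / em 590 nm; intensities reported as Rose Bengal sodium equivalents.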

Experiment [8] is described as follows: qHTS assay to test for compound auto fluorescence at 460 nm (blue) in HEK293 cells (AID 720678). Summed up: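 Blue-channel (Ex/Em 405/460 nm) intensity measured in HEK293 cultures after overnight compound exposure at 37C; signal expressed relative to triamterene. Cells plated 2,000 per well in 10% dialyzed FBS medium and allowed 4-5 hr to attach.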
The nature of experiment [9]: qHTS assay to test for compound auto fluorescence at 590 nm (red) in HEK293 cells (AID 720679). Put shortly:
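Red-channel autofluorescence (Ex/Em 540/590 nm; Rose Bengal sodium reference) was measured after overnight 37C, 5% CO2 exposure of attached HEK293 cells, 2,000 per well in medium with 10% dialyzed FBS.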

Experiment [10] is described as follows: qHTS assay to test for compound auto fluorescence at 535 nm (green) in HEK293 cells (AID 720680).
Experiment [11] is described as follows: qHTS assay to test for compound auto fluorescence at 460 nm (blue) in HEK293 cell free culture (AID 720681). Summed up: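 Blue fluorescence (Ex 405/Em 460 nm, triamterene-equivalent) was read immediately after pin transfer of compound or DMSO into medium (DMEM, 10% FBS) without cells.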
The nature of experiment [12]: qHTS assay to test for compound auto fluorescence at 535 nm (green) in HEK293 cell free culture (AID 720682). Summed up: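 Green-channel intensity (Ex/Em 485/535 nm) was recorded from compound-treated wells containing only DMEM with 10% FBS. Fluorescein provided the equivalency standard.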
Experiment [13] is described as follows: qHTS assay to test for compound auto fluorescence at 590 nm (red) in HEK293 cell free culture (AID 720683). Summed up:
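Red-channel autofluorescence of compounds in culture medium (DMEM, 10% FBS), no cells, measured at 540/590 nm. Rose Bengal sodium is the reference fluorophore for equivalence.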

A short description of experiment [14]: qHTS assay to test for compound auto fluorescence at 590 nm (red) in HepG2 cell free culture (AID 720684). Put shortly:
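Steps: dispense MEM/10% FBS medium, no cells; pin compound or DMSO vehicle; read red channel, Ex/Em 540/590 nm. Output given as Rose Bengal sodium equivalents.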

A short description of experiment [15]: qHTS assay to test for compound auto fluorescence at 460 nm (blue) in HepG2 cell free culture (AID 720685). Summed up:
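Compound (23 nL) or DMSO pinned into cell-free MEM with 10% FBS; blue fluorescence read at 405/460 nm excitation/emission, expressed as auto-fluorescence equivalency to triamterene.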

Experiment [16] in a line: qHTS assay to test for compound auto fluorescence at 535 nm (green) in HepG2 cell free culture (AID 720686).
Experiment [17] in a line: qHTS assay to test for compound auto fluorescence at 460 nm (blue) in HepG2 cells (AID 720687). Put shortly:
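Blue-channel autofluorescence (Ex/Em 405/460 nm, triamterene-equivalent) was measured after 1 hr compound exposure at 37 C, 5% CO2. Cells were HepG2, plated overnight at 37 C in MEM plus 10% FBS.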

The target in experiment [18] is Glucocorticoid receptor (Homo sapiens) (UniProt P04150). The experiment in a line: qHTS assay to identify small molecule agonists of the glucocorticoid receptor (GR) signaling pathway (AID 720691; active means well fitted activation curve with a large enough effect in the signal ratio in the repeat runs, not every such curve was filed as active; the % refers to the signal ratio). Summed up:
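GR-bla HeLa cells carrying a GRE-driven beta-lactamase reporter, exposed to compounds for 18 h at 37 C. Reporter activation read as fluorescence after 2 h with LiveBLAzer B/G FRET substrate at room temperature.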

Experiment [19] has the same target. The experiment in a line: qHTS assay to identify small molecule antagonists of the glucocorticoid receptor (GR) signaling pathway (AID 720692; active means well fitted inhibition curve with a large enough effect in the signal ratio in the repeat runs, not every such curve was filed as active; the % refers to the signal ratio). Put shortly:
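GR-bla HeLa cells carrying a GRE-driven beta-lactamase reporter received compound after 4 h plating, then dexamethasone (5 nM final). After 18 h at 37C, the FRET substrate was loaded for 2 h at room temperature and fluorescence read.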

Experiment [20] is described as follows: qHTS assay to test for compound auto fluorescence at 535 nm (green) in HepG2 cells (AID 720675).

Glucocorticoid receptor (Homo sapiens), sequence (P04150 whole entry, looked up): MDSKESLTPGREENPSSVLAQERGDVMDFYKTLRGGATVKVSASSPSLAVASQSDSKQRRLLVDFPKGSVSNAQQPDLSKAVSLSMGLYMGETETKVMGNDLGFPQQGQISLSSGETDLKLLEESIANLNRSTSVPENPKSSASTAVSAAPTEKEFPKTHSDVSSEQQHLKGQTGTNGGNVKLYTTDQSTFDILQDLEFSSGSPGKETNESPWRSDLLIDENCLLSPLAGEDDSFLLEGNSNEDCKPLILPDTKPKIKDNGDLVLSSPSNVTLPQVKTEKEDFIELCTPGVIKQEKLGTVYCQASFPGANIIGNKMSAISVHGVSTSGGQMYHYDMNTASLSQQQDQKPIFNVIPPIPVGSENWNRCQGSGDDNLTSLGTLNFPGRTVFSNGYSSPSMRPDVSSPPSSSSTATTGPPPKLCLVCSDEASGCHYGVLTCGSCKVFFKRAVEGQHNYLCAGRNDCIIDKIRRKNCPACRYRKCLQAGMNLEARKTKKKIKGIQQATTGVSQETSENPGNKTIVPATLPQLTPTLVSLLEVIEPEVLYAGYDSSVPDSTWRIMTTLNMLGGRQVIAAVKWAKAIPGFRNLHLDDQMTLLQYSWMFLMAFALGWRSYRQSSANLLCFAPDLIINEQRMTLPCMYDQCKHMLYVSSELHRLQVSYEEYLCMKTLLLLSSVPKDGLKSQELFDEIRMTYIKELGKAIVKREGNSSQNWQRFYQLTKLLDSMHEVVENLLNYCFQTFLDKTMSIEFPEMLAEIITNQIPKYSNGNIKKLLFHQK

On to `Oc1ccc(Sc2ccc(O)cc2)cc1`, for which the Potency in experiment [1] is 57.2 µM (active); in experiment [6], 18.1 µM (active). In addition, the Potency entry in experiment [2], in experiment [3], in experiment [4], in experiment [5], in [8] and in experiment [11] was “inactive” each time. Further, the Potency entry in experiment [15], in experiment [17], in experiment [18] and in [19] was “inactive” in each case. The result in experiment [7], in experiment [9], in experiment [10], in experiment [12], in experiment [13] and in experiment [14] was inactive. The call in experiment [16] was inactive.

In the case of `CCC(C)N(C)C(=O)c1cc2ccccc2c(-c2ccccc2Cl)n1` (stereo not drawn), the Potency result in experiment [1], in experiment [2], in experiment [3], in [4], in [6] and in experiment [8] was “inactive” each time. Moreover, the Potency result in experiment [11], in experiment [15] and in [17] was “inactive” throughout. In addition, the outcome in experiment [7], in experiment [20], in experiment [9], in [10], in [12] and in experiment [13] was inactive. The compound was classed as inactive in experiment [14] and in [16].

As to `CC(C)CC=O`, the Potency entry in experiment [1], in experiment [2], in experiment [3], in experiment [4], in [5] and in experiment [8] was “inactive” in each case. For the same compound, the Potency entry in experiment [11], in [15], in experiment [17], in [18] and in experiment [19] was “inactive” in each case. In addition, the outcome in [7], in experiment [20], in experiment [9], in [10], in experiment [12] and in [14] was inactive. Besides, in experiment [16], the compound was called inactive.

Regarding `O=C(/C=C/c1ccc(O)c(O)c1)O[C@@H]1C[C@](O)(C(=O)O)C[C@@H](O)[C@H]1O`, the Potency entry in [1], in experiment [2], in experiment [3], in experiment [4], in experiment [5] and in experiment [8] was “inactive” in each case. Also, the Potency result in [11], in experiment [15], in [17], in experiment [18] and in [19] was “inactive” in each case. Moreover, the outcome in experiment [7], in experiment [20], in experiment [9], in experiment [10], in experiment [12] and in experiment [13] was inactive. Moreover, the compound was classed as inactive in [14] and in experiment [16].

Consider `Cc1cc(NC(=O)C(=O)O)cc(C)c1Oc1ccc(O)c2c1CCC2`, for which the Potency result in experiment [1], in experiment [2], in experiment [3], in [4], in experiment [5] and in experiment [11] was “inactive” throughout. In addition, the Potency result in [15], in experiment [17], in [18] and in experiment [19] was “inactive” each time. The compound was classed as inactive in [7], in [20], in experiment [9], in [10], in experiment [12] and in [13]. Moreover, the call in experiment [14] and in experiment [16] was inactive.

Consider `CC[C@H](C)[C@H](N)C(=O)O`, for which the Potency result in [1], in experiment [2], in experiment [3], in [4], in experiment [5] and in experiment [8] was “inactive” each time. The Potency entry in experiment [17] and in experiment [18] was “inactive” each time. Moreover, the compound was classed as inactive in experiment [7], in [20], in experiment [9], in experiment [10], in [12] and in [13]. The call in experiment [14] and in [16] was inactive.

As for `CC1CCc2cc(F)cc3c(=O)c(C(=O)O)cn1c23` (stereo not drawn), the Potency entry in experiment [1], in experiment [2], in experiment [3], in experiment [4], in experiment [5] and in [8] was “inactive” throughout. Further, the Potency result in [11], in experiment [15] and in experiment [17] was “inactive” in each case. For the same compound, the compound was classed as inactive in [7], in experiment [20], in experiment [9], in experiment [10], in [12] and in experiment [13]. Also, in experiment [14], the outcome was inactive.
